# JMJD2A Tudor inh: inhibitors of human JMJD2A Tudor domain. O75164. AlphaScreen JMJD2A-Tudor / H3K4me3 peptide binding. Potency, µM (highest dose often 114 µM), without a hit: top-dose activity change, negative = inhibition, usual class: inhibitors. 390,000 tested, 4.4% active; note: % is set by controls: 0 for no effect and ±100 for the full control effect; nearly all actives have a fitted effect of over 50% in size
# L3MBTL1 block: inhibitors of human L3MBTL1; Q9Y468; Potency, µM (titrated, usually from 57.1 µM), inactives show top-dose activity, negative = inhibition, usual class: inhibitors; 230,000 tested, 0.66% active; AlphaScreen L3MBTL1–H3K9me1 peptide binding; note: % is set by controls: 0 for no effect and ±100 for the full control effect; nearly all actives have a fitted effect of over 60% in size
#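 AlphaScreen assay: L3MBTL1 (50 nM final) was preincubated 30 min at room temperature with biotinylated H3(1-15)K9me1 peptide (75 nM final), then 30 min with library compounds; streptavidin donor and nickel chelate acceptor beads (10 ug/mL final) added, 30 min dark.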
# BAZ2B block: BAZ2B (human) inhibition; Q9UIF8; AlphaScreen BAZ2B-H3K14Ac peptide displacement; Potency, µM (top dose mostly 114 µM), without a hit: top-dose activity change, negative = inhibition, usual class: inhibitors; 360,000 tested, 4.4% active; note: % is set by controls: 0 for no effect and ±100 for the full control effect; nearly all actives have a fitted effect of over 60% in size
#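 Inhibition is scored as reduced AlphaScreen emission. The BAZ2B/b-H3(5-23)K14Ac complex (50 nM each) in PBS pH 7.4, 0.01% Tween-20 meets compound (up to 110 uM) for 30 min at RT before bead addition.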
# Sfp inh: blocks B. subtilis Sfp PPTase activity | Q9F4F7 | Potency, µM, inactives show largest response in the series, negative = inhibition, actives largely listed as inhibitors | 310,000 tested, 3.5% active | Biochemical Sfp PPTase activity, qHTS | AID 1490;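 note: the enzyme is Sfp with the accession as filed and its product quenches rhodamine fluorescence; 0% = enzyme reaction without inhibitor and -100% = no enzyme wells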
#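 Step 1, compound plus 15 nM Sfp-PPTase, 15 min, room temperature. Step 2, add rhodamine-CoA (5 uM) and BHQ-2-YbbR (12.5 uM). Step 3, read 525/598 nm fluorescence at 0 and 30 min.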
# HP1b binding inh: blocks HP1-beta chromodomain binding to methylated histone tails; AlphaScreen HP1-beta / biotin-H3K9me3 peptide binding; Potency, µM (top dose mostly 114 µM), without a hit: at the top dose activity change, negative = inhibition, hits mostly inhibitors; 390,000 tested, 0.56% active; AID 540317; note: nearly all actives have a fitted effect of over 70% in size
#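 AlphaScreen: HP1-beta (50 nM) preformed 30 min with biotin-H3(1-18)K9me3 peptide (50 nM) in PBS pH 7.4, 0.01% Tween-20. Compound added for 30 min at RT, then streptavidin donor/nickel chelate acceptor beads (10 ug/mL) for 30 min.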
# G9a inh: inhibitors of human histone lysine methyltransferase G9a. 350,000 tested, 8.8% active. Potency, µM (series often up to 102 µM), without a hit: at the top dose activity, negative = inhibition, most hits filed as inhibitors. G9a H3K9 monomethylation, AlphaScreen, 2 h. Q96KQ7. AID 504332; note: % is set by controls: 0 for no effect and ±100 for the full control effect; nearly all actives have a fitted effect of over 75% in size
#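 G9a (20 nM) preincubated 15 min RT with compounds, then 500 nM biotinylated H3K9 peptide and 20 uM SAM added; 2 h RT reaction. Monomethyl-H3K9 product detected by AlphaScreen with anti-H3K9me1 antibody, streptavidin donor and anti-rabbit IgG acceptor beads.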
# Starred values were filed as active, the others as inactive; ? = inconclusive; . = not tested or not shown; [ ] = another dose, or the depositor's remark. Sampled rows, rich in hits. Any-hit rate of the full collection: about 12%. Calls come from the whole dose curve; as a rule, active = well fitted curve in the direction sought with a large enough effect; inconclusive = small, poorly fitted or top-dose-only effect, or another doubt; inactive = no such curve, though single readings can be large; an effect the other way counts as inactive or inconclusive. Potency is the fitted concentration of half-maximal effect.
SMILES,JMJD2A Tudor inh,L3MBTL1 block,BAZ2B block,Sfp inh,HP1b binding inh,G9a inh
O=[N+]([O-])c1cc(Br)c(OCc2nnc(-c3ccccc3)o2)c(Br)c1,-55%,-10%,?,5%,-3%,28µM*
COc1ccc(Cl)cc1-n1c(N)c(C(N)=O)sc1=S,?,0%,-2%,16µM*,?,8.9µM*
COc1ccc(S(=O)(=O)/N=C2\C=C(Nc3ccc(O)cc3)C(=O)c3ccccc32)cc1,5.6µM*,.,8.9µM*,-10%,10µM*,8.9µM*
CCSc1nc(N)c2c3c(sc2n1)CN(C)CC3,.,0%,7%,0%,.,45µM*
Fc1ccc(COc2ccc(Br)cc2CNCC2CCCO2)cc1 (stereo not drawn),-6%,11%,-7%,-10%,44%,50µM*
CCNCc1nc2cc(Cl)ccc2c(=O)[nH]1,-6%,.,-4%,?,40%,?
CC1(CC(=O)N/N=C/c2cc([N+](=O)[O-])c(O)cc2O)OCCO1,?,?,50µM*,6%,8.9µM*,40µM*
Cc1ccccc1NC(=O)c1sc2nc(-c3ccncc3)ccc2c1N,1%,.,0%,.,17%,-5%[59 µM]
O=C(NNc1ccccc1)NC(Cc1ccccc1)C(=O)O (stereo not drawn),-8%,.,.,.,42%,.
c1ccc(C2CNCCc3ccccc32)cc1 (stereo not drawn),-7%,.,-10%,6%,22%,-2%
COc1ccc(CCNc2nc(-c3ccc(NC(C)=O)cc3)cs2)cc1OC,-34%,.,?,-24%,-30%,?
CN1C=CC=C/C1=C1\SC(=S)N(C2CCCCC2)C1=O,40µM*,-30%,40µM*,-18%,-54%,16µM*
CCn1c(SCC(=O)Nc2ccc3c(c2)c2ccccc2n3CC)nnc1-c1ccco1,28µM*,-3%,10%,-1%,16µM*,10%[12.7 µM]
C=CCN1C(=O)c2ccc(C(=O)NCC(=O)Nc3c(C)cc(C)cc3C)cc2C1=O,-8%,6%,-5%,.,44%,27%[12.7 µM]
CCCCCCCCCCCCCCCCCCCCCCO,.,.,.,-5%,.,1%[59 µM]
Clc1ccc2[nH]c3c(c2c1)CCc1cn[nH]c1-3,79µM*,-8%,?,13%,?,35µM*
CC(C)(C)NC(=O)CN(C(=O)CCC(=O)Nc1nccs1)c1cccc(C(F)(F)F)c1,8%,-5%[2.29 µM],11%,14%,43%,7%[0.501 µM]
O=c1cc[nH]c(=S)[nH]1,.,.,.,45µM*,.,-4%[2.33 µM]
Cc1cc(C)nc(SCc2nnc(SCC(N)=O)o2)n1,4%,4%,4%,13%,49%,-10%[0.501 µM]
O=C(NCCCCc1ccccc1)Nc1ccc(F)cc1F,-8%,.,4%,1%,22%,.
COC(=O)[C@H](Cc1ccccc1)NC(=O)[C@@H](C)CO,.,.,.,3%,.,.
C=CCSC1=C(C#N)C(c2ccc(OCC)cc2)CC(=O)N1 (stereo not drawn),-19%,.,10%,79µM*,8%,?
CCc1nn(CC(=O)NCCC(C)C)c(=O)c2cc3c(OC)cccc3n12,-18%,.,14%,3%,18%,1%
O=C(CSc1nc2ccccc2[nH]1)c1ccccc1F,-7%,.,2%,1%,12%,-6%
C=CCC1(C)OC=Cc2nc3cc(Cl)c(Cl)cc3nc21 (stereo not drawn),.,.,.,0%,.,.
CCOC(=O)/C(=N\Nc1ccc(Br)cc1)N1CC(C)OC(C)C1 (stereo not drawn),?,.,-31%,-10%,7%,3.2µM*
O=C(NNC1CC(=O)N(c2ccc(F)cc2)C1=O)c1cccnc1 (stereo not drawn),6%,.,-11%,10%,39%,13µM*
O=C(CC(=O)c1cc(Cl)ccc1O)c1ccccc1,-24%,-5%,-3%,-62%,6%,8%[12.7 µM]
